GIRK2 act = activators of NPY4-receptor-primed GIRK2 channels, summary, cell-based, HEK293, thallium flux; G protein-activated inward rectifier potassium channel 2 (Homo sapiens), P48051; HEK293 GIRK2/NPY4 cells, thallium flux fluorescence; activation (% efficacy), % for hits at 37.5 µM; 34,000 tested, under 10 active; AID 1259324, 2017;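 active = primary screen hit, no activity in plain HEK293 cells, and in GIRK2-only cells above 5% efficacy rising with concentration; inactive = the rest, including fluorescent compounds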;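 note: efficacy is normalized control-subtracted fluorescence 15 s after thallium addition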
Target sequence (P48051 whole entry, looked up): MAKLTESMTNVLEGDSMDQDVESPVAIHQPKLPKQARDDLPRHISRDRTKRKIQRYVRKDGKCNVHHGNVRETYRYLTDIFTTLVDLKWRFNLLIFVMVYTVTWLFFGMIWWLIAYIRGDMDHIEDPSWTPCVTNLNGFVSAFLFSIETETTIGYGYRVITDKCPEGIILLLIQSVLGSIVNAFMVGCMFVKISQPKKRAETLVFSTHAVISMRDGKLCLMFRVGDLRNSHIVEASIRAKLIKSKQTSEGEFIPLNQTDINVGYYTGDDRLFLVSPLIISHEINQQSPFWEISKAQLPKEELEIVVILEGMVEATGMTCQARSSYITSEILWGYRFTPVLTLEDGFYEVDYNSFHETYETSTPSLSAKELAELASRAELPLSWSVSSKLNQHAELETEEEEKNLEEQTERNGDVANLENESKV
AMPAR-TARP mod = modulators of GluA2-stargazin AMPA receptor complexes, primary screen, cell-based, membrane potential dye; HEK293 GluA2+stargazin, membrane potential dye (FDSS), glutamate EC50; hits were called plate by plate, in both directions; 3.5% of 40,000 active; AID 1259245, 2017; calls only at 30 µM;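 active = any of four per-well response measures lying three or more SD from its plate-wide compound average, in either direction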
* = called active by the depositor; i = inactive; / = no result shown; + = active, no number. Shown is part of a subset that was picked to be rich in hits.

SMILES | GIRK2 act | AMPAR-TARP mod
CC(=O)C(C)n1c(-c2ccccc2)cn2c3c(=O)n(C)c(=O)n(C)c3nc12 (stereo unspecified) | i | i
CCN1CCc2c(sc(NC(=O)c3ccc(OC)c(OC)c3)c2-c2nc3ccccc3s2)C1 | / | +
CCOC(=O)N1CCc2nc(NC(=O)c3cccs3)sc2C1 | i | i
Cc1cc(C(=O)NCC2CCN(C(=O)c3cc4ccccc4o3)CC2)c(C)o1 | i | i
CCC(=O)Nc1ccc(SCC(=O)NCc2ccco2)nn1 | i | /
C=CCN1CC(c2nc3ccccc3n2Cc2c(F)cccc2Cl)CC1=O (stereo unspecified) | / | i
Cc1cccc(-n2nnc(C(=O)NC3CCCCC3)c2N)c1 | i | +
Cn1c(=O)c2c(nc3n2CC(c2ccc(F)cc2)=NN3CC(N)=O)n(C)c1=O | / | +
O=C(NCC1CCN(C(=O)c2cc3ccccc3o2)CC1)c1cc(Cl)ccc1Cl | i | i
Cc1ccc(Cn2nc(C(=O)Nc3c(C)cccc3C)ccc2=O)cc1 | i | i
COc1ccc(OC)c2sc(N(CCN3CCOCC3)C(=O)CCc3ccccc3)nc12 | / | i
CCOc1ccc(S(=O)(=O)NCCn2nc(-c3ccc(OC)cc3)ccc2=O)c(OCC)c1 | / | i
COc1ccc(C)c2sc(N(CCN3CCOCC3)C(=O)c3ccc(Br)s3)nc12 | / | +
O=C(CSc1ccc(F)cc1)NCC1(O)CCc2ccccc21 (stereo unspecified) | i | /
CC(C(=O)Nc1ccc(Br)cc1)N1C(=O)c2ccccc2S1(=O)=O (stereo unspecified) | i | i
O=S(=O)(NCC1COC2(CCCCC2)O1)c1cc(F)ccc1F (stereo unspecified) | i | +
COc1ccc(CC(=O)Nc2cc(C)nn2-c2nc3c(cnn3-c3cccc(C)c3C)c(=O)[nH]2)cc1 | i | /
Cn1ccc(C(=O)N(Cc2cccnc2)c2nc3c(Cl)cccc3s2)n1 | i | i
CCCCc1ccc(N2CC(C)Cn3c2nc2c3c(=O)n(CCOC)c(=O)n2C)cc1 (stereo unspecified) | / | i
Cc1c(NC(C)c2cc(Cl)ccc2O)c(=O)n(-c2ccccc2)n1C (stereo unspecified) | / | +
CCCc1nnsc1C(=O)Nc1ccc2c(C)cc(=O)[nH]c2c1 | i | /
CCOC(=O)c1csc(NC(=O)c2cc3ccccc3o2)n1 | / | +
CSc1cccc(NC(=O)C(=O)NCCC(c2ccccc2)c2ccccc2)c1 | / | i
COc1cccc(N/C=C(\C#N)C(=O)NCc2ccccc2)c1 | i | i
CCN(C(=O)Cn1cc(-c2ccccc2)c(N2CCOCC2)n1)c1cccc(C)c1 | i | +
SMILES | GIRK2 act | AMPAR-TARP mod
Cc1cc(NC(=O)c2ccc(Br)o2)n(-c2nc3c(cnn3-c3ccccc3)c(=O)[nH]2)n1 | i | i
CCOCCn1c(=NC(=O)c2ccn(C)n2)sc2cc(C(=O)OCC)ccc21 | i | +
Cc1cc(N2CCN(C)CC2)nc(SCC2COc3ccccc3O2)n1 (stereo unspecified) | / | +
COc1ccc2sc(N(CCCN3CCOCC3)C(=O)c3ccno3)nc2c1 | i | +
Cn1nnc2c(N3CCN(S(=O)(=O)Cc4ccccc4)CC3)ncnc21 | i | i
COc1cccc(OC)c1C(=O)NCC(c1ccc(F)cc1)N1CCOCC1 (stereo unspecified) | / | i
COc1ccc(N2CCN(CCCn3c(C)c(C)n4c5c(=O)[nH]c(=O)n(C)c5nc34)CC2)cc1 | / | +
COc1ccc(-n2nnc3c(N4CCN(C(=O)c5ccccc5Cl)CC4)ncnc32)cc1 | / | i
O=C(CSc1ccc([N+](=O)[O-])cc1[N+](=O)[O-])Nc1cccc(C(F)(F)F)c1 | / | +
COCCn1c(=O)c2c(nc(-n3nc(C)cc3C)n2Cc2cccc(C)c2)n(C)c1=O | i | i
CCOc1cc(C(=O)Nc2cc(C)nn2C)cc(OCC)c1OCC | i | /
CCCCN1CC(c2nc3ccccc3n2CCOc2cccc(OC)c2)CC1=O (stereo unspecified) | / | i
CCSc1ccccc1C(=O)NCC(O)Cc1ccccc1 (stereo unspecified) | i | +
Cn1c(=O)c2c(SCC(=O)N3CCCCCC3)ccnc2n(C)c1=O | / | i
CCCC(=O)N(CCN1CCOCC1)c1nc2cc(OC)ccc2s1 | i | +
COc1ccc(/C=C2\Oc3c(cc4c(c3C)OCN(Cc3ccco3)C4)C2=O)cc1OC | i | +
Cc1ccc(S(=O)(=O)N2CCCc3cc(NC(=O)c4ccccc4)ccc32)cc1 | / | i
O=C(CSc1nc(=O)n(CC2CCCO2)c2c1CCC2)Nc1ccccc1 (stereo unspecified) | i | i
COc1ccc(NC(=O)c2ccc([N+](=O)[O-])cc2Cl)cc1N1CCCCC1=O | i | i
Cn1c(O)c(N=Nc2nc3c(c(=O)[nH]c(=O)n3C)n2CCCOc2ccccc2)c(=O)n(C)c1=O | / | i
